From PubChem BioAssay (NCATS)
Inconclusive results are not listed. Activity calls are given as the source filed them. The call rests on the fitted dose curve; in most records, active means well fitted inhibition curve with a large enough effect; inconclusive means small, poorly fitted or top-dose-only effect; inactive means flat fitted curve, though single readings scatter.

What was measured:
Test in all cases: qHTS profiling for inhibitors of Plasmodium falciparum proliferation (AID 504749); further: nearly all actives have a fitted effect of over 60% in size
Conditions in all cases: P. falciparum in erythrocytes, SYBR Green DNA, 72 h; series mostly up to 28.7 µM
CP260 = test system: CP260
Outline: (§1)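 Parasite proliferation within erythrocytes, 72 h exposure. Endpoint: SYBR Green I fluorescence after overnight lysis at room temperature. Controls: 0.29 uM artemisinin, DMSO.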

CP265 = test system: CP265
Outline: as §1

CP266 = test system: CP266
Outline: as §1

CP268 = test system: CP268
Outline: as §1

CP269 = test system: CP269
Outline: as §1

CP286 = test system: CP286
Outline: as §1

CP291 = test system: CP291
Outline: as §1

CP297 = test system: CP297
Outline: as §1

CP305 = test system: CP305
Outline: as §1

CP315 = test system: CP315
Outline: as §1

CP325 = test system: CP325
Outline: as §1

CP329 = test system: CP329
Outline: as §1

CP335 = test system: CP335
Outline: as §1

DFO2036 = test system: DFO2036
Outline: as §1

DIV14 = test system: DIV14
Outline: as §1

DIV17 = test system: DIV17
Outline: as §1

DIV30 = test system: DIV30
Outline: as §1

Dd2 = test system: Dd2
Outline: as §1

ECU = test system: ECU
Outline: as §1

FAB9 = test system: FAB9
Outline: as §1

GB4 = test system: GB4
Outline: as §1

HB3 = test system: HB3
Outline: as §1

ICS = test system: ICS
Outline: as §1

JCK = test system: JCK
Outline: as §1

N140 = test system: N140
Outline: as §1

P93_24 = test system: P93_24
Outline: as §1

P94_40 = test system: P94_40
Outline: as §1

PAD = test system: PAD
Outline: as §1

PC15 = test system: PC15
Outline: as §1

PC26 = test system: PC26
Outline: as §1

PC49 = test system: PC49
Outline: as §1

SC27B = test system: SC27B
Outline: as §1

TAB109 = test system: TAB109
Outline: as §1

TAB113 = test system: TAB113
Outline: as §1

TAB165 = test system: TAB165
Outline: as §1

W2 = test system: W2
Outline: as §1

Measured: Potency

C[C@H](O)[C@@H]1C(=O)N2C(C(=O)O)=C(SCCN=CN)C[C@@H]12
inactive: all assays above
